Reference: PubChem BioAssay (NCATS)

Experiment: Cell Proliferation Assay against the HBL1 Cell Line (AID 651646);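 also: cells exposed to compound for 48 h before reading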
Conditions: HBL1 DLBCL cells; at 46.1 µM (top of the series) unless noted
From the text: One class of targeted therapeutics showing early clinical success in killing of ABC DLBCL lines are small molecule inhibitors of the Bruton tyrosine kinase (BTK) 11.
Prior to any combination assays, using an NCATS developed oncology compound library called the Mechanism of Interrogation Plate (MIPE), two well studied ABC DLBCL lines (TMD8 and HBL1) were screened using a cell viability assay (CellTiterGlo) and a 12-point titration series for each single agent. These initial experiments offered insight into the concentration range that offered the best coverage of activity and non-activity to assure relevant data is generated. In addition to the viability signature associated with this library, we examined the apoptotic response of each agent versus the TMD8 line as judged by caspase 3/7 activation. Activity was assayed at both 8 and 16 hour time-points to gain an appreciation of which agents induced an apoptotic response in a reasonable timeframe from a therapeutic exposure perspective. MIPE was also assayed for single agent viability in a human mesenchymal stem cell (hMSC) line as a surrogate of each library member's potential therapeutic index.
A total of 500 log growing HBL1 cells are seeded per well in 5 uL of a RPMI with glutamine (or Glutamax), without phenol red plus 5% FBS and 1X Pen/Strep into 1536 -solid white high base tissue culture treated Greiner One Bio Plates (789173-F) using a multidrop combi dispenser and a small sterile cassette. Compounds and controls totaling 23nL per well (negative control DMSO and positive control 9.2 uM Bortezomib-final) are immediately added to the plates using a 1536 head pin tool from Kalypsys. The plates are then covered with stainless steel gasket lids from Kalypsys and incubated for 48 hours at 37C under 95% relative humidity with 5% CO2. After 48 hours, the plates are removed and allowed to reach room temperature before 3 uL of Cell Titer Glo reagent (Promega) is added using an Aurora Flying Reagent Dispenser Bioraptor. The plates are then spun at 1000 rpms to remove bubbles and incubated for 15 minutes at room temperature before read on a ViewLux using a luminescent filter with a 10 second exposure. The relative luciferase units are used to calculated percent activity using DMSO as 100% and Bortezomib as 0%.

Row | Structure (SMILES) | viability, percent of control
1 | Cc1cccc(C#Cc2ccccc2)n1 | 102%
2 | COc1cc(Nc2c(C#N)cnc3cc(OCCCN4CCN(C)CC4)c(OC)cc23)c(Cl)cc1Cl | 5.95%
3 | CCN(CC)CCOc1ccc(Nc2ncc3cc(-c4c(Cl)cccc4Cl)c(=O)n(C)c3n2)cc1 | 1.36%
4 | Nc1cccc2c1CN(C1CCC(=O)NC1=O)C2=O (stereo unspecified) | 121% [at 92.2 µM]
5 | Cc1nc(Nc2ncc(C(=O)Nc3c(C)cccc3Cl)s2)cc(N2CCN(CCO)CC2)n1 | 27.1%
6 | CCOC(=O)C(C)Oc1cccc2c(=O)n(CC(=O)Nc3ccc4c(c3)OCCO4)ccc12 (stereo unspecified) | 108%
7 | Cc1ccc(NC(=O)c2ccc(CN3CCN(C)CC3)cc2)cc1Nc1nccc(-c2cccnc2)n1 | 38%
8 | CC(C)C[C@H](NC(=O)[C@H](Cc1ccccc1)NC(=O)c1cnccn1)B(O)O | 3.27%
9 | CCN(CCO)CCCC(C)Nc1ccnc2cc(Cl)ccc12 (stereo unspecified) | 121%
10 | C[C@@H](N)C1CCC(C(=O)Nc2ccncc2)CC1 (stereo partly specified) | 95.4%
11 | Cc1ccc(Nc2nccc(N(C)c3ccc4c(C)n(C)nc4c3)n2)cc1S(N)(=O)=O | 35.9%
12 | CC(C)c1ccc2c(c1)c(SC(C)(C)C)c(CC(C)(C)C(=O)O)n2Cc1ccc(Cl)cc1 | 8.87%
13 | CCOC(=O)C1=C(O)C(=O)N(Cc2ccccc2)C1 | 107%
14 | COc1cc2c(N3CCN(C(=O)Nc4ccc(OC(C)C)cc4)CC3)ncnc2cc1OCCCN1CCCCC1 | 15.5%
15 | S=c1nc[nH]c2nc[nH]c12 | 54.4% [at 92.2 µM]
16 | Cc1cccc(-c2[nH]ncc2-c2ccc3ncccc3n2)n1 | 116% [at 92.2 µM]
